In PubChem BioAssay (NCI):
Compounds without any hit were thinned out: in the full panel of roughly 83,000, 20% have a hit.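 Each cell line was grown in a 96-well plate and treated with one concentration of compound for 48 hours. Values below 10 were considered active.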

Experiments:
Assay in all cases: NCI-60 one-dose screen, 48 h (100 = growth as untreated, 0 = no growth, -100 = all killed)
DU-145 prostate = settings: 10 µM unless noted
K-562 leukemia = settings: 10 µM unless noted
MALME-3M melanoma = settings: 10 µM unless noted
MDA-MB-231 breast = settings: 10 µM unless noted
RXF 393 renal = settings: 10 µM unless noted
SF-268 CNS = settings: 10 µM unless noted
SF-295 CNS = settings: 10 µM unless noted
SF-539 CNS = settings: 10 µM unless noted
UACC-257 melanoma = settings: 10 µM unless noted
M14 melanoma = settings: 10 µM unless noted
HCT-15 colon = settings: 10 µM unless noted
HT29 colon = settings: 10 µM unless noted
SNB-75 CNS = settings: 10 µM unless noted
SNB-19 CNS = settings: 10 µM unless noted
U251 CNS = settings: 10 µM unless noted
PC-3 prostate = settings: 10 µM unless noted
SK-MEL-5 melanoma = settings: 10 µM unless noted
UACC-62 melanoma = settings: 10 µM unless noted
LOX IMVI melanoma = settings: 10 µM
SK-MEL-28 melanoma = settings: 10 µM unless noted

Measured: growth

CC(=O)c1cccc(N(C)S(=O)(=O)c2ccc(C)cc2)c1
inactive: DU-145 prostate 98.2% | K-562 leukemia 47.8% | MALME-3M melanoma 84% | MDA-MB-231 breast 93.1% | RXF 393 renal 116% | SF-268 CNS 93% | SF-295 CNS 93.2% | SF-539 CNS 79.1% | UACC-257 melanoma 94.7% | M14 melanoma 77.6% | HCT-15 colon 57.2% | HT29 colon 72.1% | SNB-75 CNS 81.6% | SNB-19 CNS 96.8% | U251 CNS 87.4% | PC-3 prostate 85.2% | SK-MEL-5 melanoma 90.1% | UACC-62 melanoma 96% | LOX IMVI melanoma 82.3% | SK-MEL-28 melanoma 93.6%

CCOC(=O)c1ccc(NC(C)=O)o1
inactive: DU-145 prostate 111% | K-562 leukemia 84.3% | MALME-3M melanoma 107% | MDA-MB-231 breast 105% | RXF 393 renal 102% | SF-268 CNS 100% | SF-295 CNS 98.5% | SF-539 CNS 105% | UACC-257 melanoma 80.2% | M14 melanoma 106% | HCT-15 colon 106% | HT29 colon 102% | SNB-75 CNS 94.3% | SNB-19 CNS 97.1% | U251 CNS 94.1% | PC-3 prostate 95.8% | SK-MEL-5 melanoma 97.9% | UACC-62 melanoma 90.4% | LOX IMVI melanoma 95.4% | SK-MEL-28 melanoma 118%

CC1(C)C2CCC1(C)C1(C2)OCCS1 (stereo not given)
inactive: DU-145 prostate 103% | K-562 leukemia 96.5% | MALME-3M melanoma 94.6% | MDA-MB-231 breast 100% | RXF 393 renal 96% | SF-268 CNS 93.8% | SF-295 CNS 92.2% | SF-539 CNS 94.1% | UACC-257 melanoma 102% | M14 melanoma 113% | HCT-15 colon 95.9% | HT29 colon 110% | SNB-75 CNS 78.5% | SNB-19 CNS 88.8% | U251 CNS 97% | PC-3 prostate 92.4% | SK-MEL-5 melanoma 93.8% | UACC-62 melanoma 87% | LOX IMVI melanoma 92.2% | SK-MEL-28 melanoma 102%

O=Cc1c(O)c2ccccc2[nH]c1=O
inactive: DU-145 prostate 158% | K-562 leukemia 111% | MALME-3M melanoma 139% | MDA-MB-231 breast 99.6% | RXF 393 renal 114% | SF-268 CNS 110% | SF-295 CNS 109% | SF-539 CNS 97.9% | UACC-257 melanoma 84.8% | M14 melanoma 94.4% | HCT-15 colon 95.2% | HT29 colon 116% | SNB-75 CNS 77.9% | SNB-19 CNS 104% | U251 CNS 94.3% | PC-3 prostate 94.4% | SK-MEL-5 melanoma 95.1% | UACC-62 melanoma 87.9% | LOX IMVI melanoma 98.5% | SK-MEL-28 melanoma 107%

COc1cc(C(=O)NC(=S)NCc2ccncc2)cc(OC)c1OC
inactive: DU-145 prostate 103% | K-562 leukemia 86.2% | MALME-3M melanoma 104% | MDA-MB-231 breast 114% | RXF 393 renal 95.8% | SF-268 CNS 102% | SF-295 CNS 96.5% | SF-539 CNS 95.8% | UACC-257 melanoma 103% | M14 melanoma 106% | HCT-15 colon 95.5% | HT29 colon 89.2% | SNB-75 CNS 92.5% | SNB-19 CNS 106% | U251 CNS 98.7% | PC-3 prostate 95.9% | SK-MEL-5 melanoma 90.3% | UACC-62 melanoma 99.3% | LOX IMVI melanoma 97.7% | SK-MEL-28 melanoma 102%

CC(=O)Nc1ncc(S(=O)(=O)c2ccc([N+](=O)[O-])cc2)s1
inactive: DU-145 prostate 113% | K-562 leukemia 99.3% | MALME-3M melanoma 118% | MDA-MB-231 breast 123% | RXF 393 renal 115% | SF-268 CNS 100% | SF-295 CNS 112% | SF-539 CNS 113% | UACC-257 melanoma 104% | M14 melanoma 97.3% | HCT-15 colon 105% | HT29 colon 108% | SNB-75 CNS 103% | SNB-19 CNS 114% | U251 CNS 108% | PC-3 prostate 101% | SK-MEL-5 melanoma 113% | UACC-62 melanoma 102% | LOX IMVI melanoma 106% | SK-MEL-28 melanoma 111%

CCOC(=O)C(=O)CC(=O)c1ccccc1
inactive: DU-145 prostate 102% | K-562 leukemia 118% | MALME-3M melanoma 100% | MDA-MB-231 breast 92.9% | RXF 393 renal 103% | SF-268 CNS 96.7% | SF-295 CNS 104% | SF-539 CNS 100% | UACC-257 melanoma 101% | M14 melanoma 97.1% | HCT-15 colon 102% | HT29 colon 103% | SNB-75 CNS 91.7% | SNB-19 CNS 100% | U251 CNS 93.3% | PC-3 prostate 89.4% | SK-MEL-5 melanoma 95% | UACC-62 melanoma 93.3% | LOX IMVI melanoma 98.6% | SK-MEL-28 melanoma 106%

CCOc1ccc(NC(=S)N2CCC(CCCC3CCN(C(=S)Nc4ccc(OCC)cc4)CC3)CC2)cc1
inactive: DU-145 prostate 95.9% | K-562 leukemia 61.5% | MALME-3M melanoma 80.1% | MDA-MB-231 breast 92.4% | RXF 393 renal 110% | SF-268 CNS 83.1% | SF-295 CNS 84.6% | SF-539 CNS 106% | UACC-257 melanoma 83.1% | M14 melanoma 97.9% | HCT-15 colon 84% | HT29 colon 87.7% | SNB-75 CNS 80.3% | SNB-19 CNS 96% | U251 CNS 95.1% | PC-3 prostate 99% | SK-MEL-5 melanoma 42.2% | UACC-62 melanoma 83.7% | LOX IMVI melanoma 95.5% | SK-MEL-28 melanoma 94.9%

CCOC(=O)CSCCC#N
inactive: DU-145 prostate 108% | K-562 leukemia 112% | MALME-3M melanoma 106% | MDA-MB-231 breast 110% | RXF 393 renal 97.8% | SF-268 CNS 101% | SF-295 CNS 94.7% | SF-539 CNS 92.2% | UACC-257 melanoma 95.4% | M14 melanoma 94.9% | HCT-15 colon 100% | HT29 colon 97.9% | SNB-75 CNS 97% | SNB-19 CNS 104% | U251 CNS 105% | PC-3 prostate 97.8% | SK-MEL-5 melanoma 111% | UACC-62 melanoma 99.3% | LOX IMVI melanoma 96.3% | SK-MEL-28 melanoma 96.6%

COc1ccc(C(=O)C(=O)c2ccccc2)cc1
inactive: DU-145 prostate 113% | K-562 leukemia 111% | MALME-3M melanoma 101% | MDA-MB-231 breast 101% | RXF 393 renal 92.9% | SF-268 CNS 105% | SF-295 CNS 96.6% | SF-539 CNS 117% | UACC-257 melanoma 111% | M14 melanoma 106% | HCT-15 colon 91.9% | HT29 colon 107% | SNB-75 CNS 104% | SNB-19 CNS 100% | U251 CNS 101% | PC-3 prostate 104% | SK-MEL-5 melanoma 90.7% | UACC-62 melanoma 99.2% | LOX IMVI melanoma 100% | SK-MEL-28 melanoma 110%

O=C(O)C1CCCN1C(=O)OCc1ccccc1 (stereo not given)
inactive: DU-145 prostate 118% | K-562 leukemia 99.1% | MALME-3M melanoma 108% | MDA-MB-231 breast 128% | RXF 393 renal 139% | SF-268 CNS 107% | SF-295 CNS 107% | SF-539 CNS 107% | UACC-257 melanoma 105% | M14 melanoma 99.1% | HCT-15 colon 108% | HT29 colon 97.6% | SNB-75 CNS 81.6% | SNB-19 CNS 104% | U251 CNS 108% | PC-3 prostate 108% | SK-MEL-5 melanoma 104% | UACC-62 melanoma 109% | LOX IMVI melanoma 88.4% | SK-MEL-28 melanoma 105%

CCCC(=O)CC(=O)c1ccccc1
inactive: DU-145 prostate 106% | K-562 leukemia 112% | MALME-3M melanoma 107% | MDA-MB-231 breast 111% | RXF 393 renal 93.6% | SF-268 CNS 97.3% | SF-295 CNS 97% | SF-539 CNS 104% | UACC-257 melanoma 80.9% | M14 melanoma 100% | HCT-15 colon 103% | HT29 colon 91.1% | SNB-75 CNS 105% | SNB-19 CNS 103% | U251 CNS 86% | PC-3 prostate 94.7% | SK-MEL-5 melanoma 99.5% | UACC-62 melanoma 103% | LOX IMVI melanoma 97.5% | SK-MEL-28 melanoma 107%

O=C(O)c1cccc(-n2ncc(Cl)c(Cl)c2=O)c1
inactive: DU-145 prostate 114% | K-562 leukemia 109% | MALME-3M melanoma 106% | MDA-MB-231 breast 103% | RXF 393 renal 118% | SF-268 CNS 108% | SF-295 CNS 102% | SF-539 CNS 101% | UACC-257 melanoma 89.2% | M14 melanoma 101% | HCT-15 colon 98.5% | HT29 colon 113% | SNB-75 CNS 81.1% | SNB-19 CNS 102% | U251 CNS 101% | PC-3 prostate 88.7% | SK-MEL-5 melanoma 98% | UACC-62 melanoma 97.2% | LOX IMVI melanoma 92.2% | SK-MEL-28 melanoma 102%

C=COC(=O)C(C)(C)C
inactive: DU-145 prostate 110% | K-562 leukemia 103% | MALME-3M melanoma 95.5% | MDA-MB-231 breast 113% | RXF 393 renal 105% | SF-268 CNS 103% | SF-295 CNS 93.1% | SF-539 CNS 102% | UACC-257 melanoma 107% | M14 melanoma 107% | HCT-15 colon 102% | HT29 colon 104% | SNB-75 CNS 90.4% | SNB-19 CNS 95.3% | U251 CNS 99.4% | PC-3 prostate 95.3% | SK-MEL-5 melanoma 99.9% | UACC-62 melanoma 99.9% | LOX IMVI melanoma 96.4% | SK-MEL-28 melanoma 108%

CCCCCC(=O)OCCC1CCCCC1
inactive: DU-145 prostate 98.2% | K-562 leukemia 107% | MALME-3M melanoma 84.1% | MDA-MB-231 breast 114% | RXF 393 renal 104% | SF-268 CNS 93% | SF-295 CNS 108% | SF-539 CNS 97.8% | UACC-257 melanoma 95.9% | M14 melanoma 94% | HCT-15 colon 107% | HT29 colon 101% | SNB-75 CNS 89.1% | SNB-19 CNS 112% | U251 CNS 96% | PC-3 prostate 98.7% | SK-MEL-5 melanoma 100% | UACC-62 melanoma 104% | LOX IMVI melanoma 98.6% | SK-MEL-28 melanoma 105%

COc1cc(-c2ccc(NC(=O)CC(C)=O)c(OC)c2)ccc1NC(=O)CC(C)=O
inactive: DU-145 prostate 111% | K-562 leukemia 98% | MALME-3M melanoma 97.3% | MDA-MB-231 breast 101% | RXF 393 renal 113% | SF-268 CNS 107% | SF-295 CNS 101% | SF-539 CNS 97.6% | UACC-257 melanoma 89.3% | M14 melanoma 104% | HCT-15 colon 96.7% | HT29 colon 107% | SNB-75 CNS 82.2% | SNB-19 CNS 101% | U251 CNS 89.6% | PC-3 prostate 95.1% | SK-MEL-5 melanoma 98.1% | UACC-62 melanoma 102% | LOX IMVI melanoma 96.7% | SK-MEL-28 melanoma 111%
